Tau fibril ThT = tau fibrillization inhibition (ThT binding); P10636; recombinant tau K18 P301L, heparin-induced fibrillization, ThT fluorescence; Potency, µM (highest dose often 57.4 µM), usual class: inhibitors; 270,000 compounds, 2.1% hits; AID 1460; also: nearly all actives have a fitted effect of over 55% in size
Target sequence (P10636 561-689 P618L limits assumed): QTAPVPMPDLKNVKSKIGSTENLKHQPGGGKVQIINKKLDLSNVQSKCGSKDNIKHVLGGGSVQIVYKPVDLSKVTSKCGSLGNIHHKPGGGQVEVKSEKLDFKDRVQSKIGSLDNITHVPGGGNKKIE
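K18 P301L tau (15 uM + 0.24 uM Alexa 594-tagged), heparin 20 uM, NaOAc pH 7, 6 h 37 C; ThT 30 uM, 1 h RT, ex 450/em 510 nm.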
Coupling enz = inhibits coupling enzyme system, counter-screen for aldolase hits; 290,000 compounds, 0.67% hits; activity change, negative = inhibition, % at 58.2 µM, hits read low; coupling enzyme system counterscreen, AmpLite Red fluorescence; in the data active = activity change below about -30%
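Activity here indicates interference with the coupling reaction, not aldolase inhibition. Compounds at 57.5 uM final met coupling enzymes for 10 min at RT; substrate and AmpLite Red detection followed, with a 525/598 nm fluorescence read after 20 min.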
Tau fluor counter = counter-screen for tau fibril formation inhibitors; tau K18 P301L Alexa594 fluorescence, heparin fibrillization; Potency, µM (top dose mostly 57.7 µM); 280,000 compounds, 0.93% hits; AID 1463; also: nearly all actives have a fitted effect of over 55% in size
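Human tau K18 P301L (15 uM unlabeled, 0.24 uM Alexa 594-labeled) in 100 mM sodium acetate pH 7 with 20 uM heparin, 6 hr at 37 C. ThT 30 uM added, 1 hr ambient; Alexa 594 FP and total fluorescence read at 555/632 nm.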
Tau FP inhib = blocks human tau fibril formation measured by polarization; K18 P301L tau heparin fibrillization, Alexa594 FP, 6 h; Potency, µM (series often up to 57.7 µM), actives largely listed as inhibitors; 280,000 compounds, 0.39% hits; P10636; also: nearly all actives have a fitted effect of over 55% in size
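Human K18 P301L fragment (15 uM unlabeled plus 0.24 uM Alexa 594-labeled) in 100 mM sodium acetate pH 7 with compound, aggregation induced by 20 uM heparin for 6 hr at 37 C. ThT (30 uM) added for 1 hr, then Alexa 594 FP read.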
Sfp inh = inhibitors of Bacillus subtilis Sfp phosphopantetheinyl transferase | Q9F4F7 | Biochemical Sfp PPTase activity, qHTS | Potency, µM, most hits filed as inhibitors | 310,000 compounds, 3.5% hits;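 also: the enzyme is Sfp with the accession as filed and its product quenches rhodamine fluorescence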
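Step 1, compound plus 15 nM Sfp-PPTase, 15 min, room temperature. Step 2, add rhodamine-CoA (5 uM) and BHQ-2-YbbR (12.5 uM). Step 3, read 525/598 nm fluorescence at 0 and 30 min.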
G9a inh = blocks human histone lysine methyltransferase G9a. Q96KQ7. G9a H3K9 monomethylation, AlphaScreen, 2 h. Potency, µM (highest dose often 102 µM), hits mostly inhibitors. 350,000 compounds, 8.8% hits. AID 504332; also: nearly all actives have a fitted effect of over 75% in size
Target sequence (Q96KQ7 913-1193 limits assumed): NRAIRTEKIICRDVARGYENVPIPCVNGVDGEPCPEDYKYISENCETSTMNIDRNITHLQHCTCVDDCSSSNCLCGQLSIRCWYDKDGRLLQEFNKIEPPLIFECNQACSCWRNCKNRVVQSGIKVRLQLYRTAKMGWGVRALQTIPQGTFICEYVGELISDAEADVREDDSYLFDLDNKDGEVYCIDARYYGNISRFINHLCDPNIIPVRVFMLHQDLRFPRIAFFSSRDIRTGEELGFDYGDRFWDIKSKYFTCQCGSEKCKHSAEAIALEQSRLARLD
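AlphaScreen read-out: biotin-H3K9 peptide (500 nM) methylation by 20 nM enzyme with 20 uM SAM, 2 h at room temperature after 15 min compound preincubation; anti-monomethyl H3K9 antibody plus donor/acceptor beads, 10 min dark.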
Of the large screens only hits and unclear results are named; the others gave an inactive call; ! = not confirmed by another sample; [ ] = another dose, or the depositor's remark. An excerpt weighted towards active compounds, which were near 11% of everything screened. Unless noted, calls follow the shape of the dose curve; as a rule, active = well fitted curve in the direction sought with a large enough effect; inconclusive = small, poorly fitted or top-dose-only effect, or another doubt; inactive = no such curve, though single readings can be large; an effect the other way counts as inactive or inconclusive.

O=[N+]([O-])c1cccc2c3c([nH]c12)CCCC3	Tau fibril ThT inconclusive, G9a inh 8.9µM
O=c1ccc2cc3c([nH]c4ccc(Br)cc43)oc-2c1O	Tau fibril ThT 14.1µM, Tau fluor counter inconclusive, Tau FP inhib inconclusive, Sfp inh 22.4µM, G9a inh inconclusive
COCCNC(=O)C(=O)NNC(=O)c1ccccc1OC	Sfp inh 79µM
CCOC(=O)c1c(C)nn(-c2ccc(NC(=O)c3cccs3)cc2)c1C	none (no result: Tau fibril ThT, Coupling enz, Tau fluor counter, Tau FP inhib)
O=C(O)c1cc(-c2ccc(/C=C3\NC(=O)N(c4ccc(Cl)cc4)C3=O)o2)ccc1Cl	Tau fibril ThT inconclusive, Sfp inh 50µM, G9a inh 10µM
CCCn1c(=O)c(C(=O)NNS(=O)(=O)c2ccc(NC(=O)OC)cc2)c(O)c2ccccc21	none (no result: Tau fibril ThT, Tau fluor counter, Tau FP inhib)
O=C1CC(Sc2ncccn2)C(=O)N1c1ccccc1 (centres undefined)	G9a inh inconclusive
CCCCCCCCCCCCCCCCCC(=O)OC(CC(=O)O)C[N+](C)(C)C (centres undefined)	Tau fibril ThT inconclusive, G9a inh 17µM! (no result: Coupling enz, Sfp inh)
COc1cccc(NC(=O)CN(C)CC(=O)Nc2ccc(C)cc2Cl)c1	Sfp inh 44.7µM, G9a inh 3.55µM
Cc1ccc(NC(=O)c2ccc(NCCCN3CCOCC3)c([N+](=O)[O-])c2)cc1Cl	Tau fibril ThT 12.6µM, Tau fluor counter inconclusive, G9a inh inconclusive
O=C(Nc1ccc2c(c1)OCO2)c1ccccc1SCC(=O)N1CCCC1	none
COc1ccc(C(c2c(C)[nH]n(C(N)=S)c2=O)C(C#N)C#N)cc1 (centres undefined)	Tau fibril ThT inconclusive, Tau FP inhib inconclusive, Sfp inh inconclusive, G9a inh inconclusive
Clc1ncnc2c1oc1ccccc12	none
O=C1SCCC1NS(=O)(=O)c1ccc([N+](=O)[O-])cc1 (centres undefined)	G9a inh 50µM (no result: Tau fibril ThT, Tau fluor counter, Tau FP inhib)
Cc1cc(C)n2nc(C(=O)N3CCOCC3)nc2n1	none
c1ccc(-c2nc3nc4ccccc4nc3n2CC2CCCO2)cc1 (centres undefined)	Tau FP inhib inconclusive
CCOC(=O)CCCCC(=O)c1[nH]c(=O)[nH]c1Cn1ccnc1	Sfp inh 79µM
CC(C)NC(=O)CC(=O)Nc1ccc2nc3n(c(=O)c2c1)CCCCC3	none (no result: Coupling enz, Sfp inh)
CCCOc1ccc(NC(=O)CC2C(=O)N(c3ccccc3)C(=O)N2CCC(C)C)cc1 (centres undefined)	Tau fluor counter inconclusive (no result: Coupling enz, Sfp inh)
c1coc(CNc2nc(-c3cccs3)cs2)c1	Tau fibril ThT inconclusive, G9a inh 20µM
O=C(c1ccc(Cl)cc1)[C@@H]1[C@@H]2C(=O)N(c3ccc(Cl)cc3)C(=O)[C@@H]2C2c3ccccc3C=NN21 (some centres undefined)	none
COc1ccc(-c2nc(-c3ccc(O)cc3O)cs2)cc1OC	Tau fibril ThT inconclusive, Tau fluor counter inconclusive, G9a inh inconclusive
CC(C)(CN1CCC(Cc2ccccc2)CC1)NS(=O)(=O)c1ccccc1	Sfp inh inconclusive, G9a inh 13µM
CN(C)c1ccc(C(=O)c2ccc(N(C)C)c(N)c2)cc1N	Tau fibril ThT inconclusive, G9a inh 79.4µM
COc1cc(SC)ccc1C(=O)N1CCN(c2ccccc2)CC1	none
CC(C)N(C(=O)CSc1nc2c([nH]1)c(=O)n(C)c(=O)n2C)c1ccccc1	G9a inh 25µM
CCN(CC)CCCNC(=O)c1nn(C)c2c1CS(=O)(=O)c1ccccc1-2	G9a inh 25µM (no result: Coupling enz, Sfp inh)
O=C(CC1Nc2cccc3cccc(c23)NC1=O)Nc1ccc(F)cc1 (centres undefined)	Tau fibril ThT inconclusive, Tau fluor counter 8.9µM![quencher], Sfp inh inconclusive, G9a inh inconclusive
CCOC(=O)c1c(C)oc2nc(C)nc(NCCCN3CCN(c4ccc(F)cc4)CC3)c12	Tau fibril ThT inconclusive, G9a inh inconclusive (no result: Coupling enz, Sfp inh)
COc1cccc(CNC(=O)CCC2CCCN(C(=O)c3ccc(OC)o3)C2)c1 (centres undefined)	Sfp inh 50.1µM (no result: G9a inh)
O=C(CN1CCN(S(=O)(=O)c2ccc3ccccc3c2)CC1)Nc1ccc(N2CCOCC2)cc1	G9a inh 40µM
CN(C(=O)CC1C(=O)NCCN1Cc1ccoc1)C1CCOCC1 (centres undefined)	G9a inh inconclusive
CCCn1cnc2cc(NCc3ccccc3O)ccc21	G9a inh 39.8µM (no result: Tau fibril ThT, Tau fluor counter, Tau FP inhib)
COc1ccc(CN2CCN(CCCCOc3ccc(Cl)cc3)CC2)c(OC)c1OC	Sfp inh 89µM, G9a inh 14µM
Cc1cccc(NC(=O)CSc2nc(-c3ccccc3)cc(=O)[nH]2)c1C	none (no result: Coupling enz, Sfp inh)
COc1c(/C=N/NC(=O)c2ccncc2)c(CCN(C)C(C)=O)cc2c1OCO2	G9a inh 50µM
CCCNC(=O)c1c(N)n(-c2ccc3c(c2)OCO3)c2nc3ccccc3nc12	Tau fibril ThT inconclusive, G9a inh inconclusive
